Hit rate of the full screen: of about 310,000 compounds, about 14,000 (4.5%) showed an effect of 50% or more. The effect is printed as a negative number. The sample as a whole holds a higher share of strong results than the screen did.
Biological target: human ether-à-go-go-related gene (hERG) potassium channel (human, UniProt Q12809)
Test: primary screen, population patch clamp on CHO cells stably expressing hERG; higher = less effect of the substance
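Also: peak tail current of the secondary pulse compared with the same well before compound.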

human ether-à-go-go-related gene (hERG) potassium channel, sequence (Q12809 whole entry, looked up): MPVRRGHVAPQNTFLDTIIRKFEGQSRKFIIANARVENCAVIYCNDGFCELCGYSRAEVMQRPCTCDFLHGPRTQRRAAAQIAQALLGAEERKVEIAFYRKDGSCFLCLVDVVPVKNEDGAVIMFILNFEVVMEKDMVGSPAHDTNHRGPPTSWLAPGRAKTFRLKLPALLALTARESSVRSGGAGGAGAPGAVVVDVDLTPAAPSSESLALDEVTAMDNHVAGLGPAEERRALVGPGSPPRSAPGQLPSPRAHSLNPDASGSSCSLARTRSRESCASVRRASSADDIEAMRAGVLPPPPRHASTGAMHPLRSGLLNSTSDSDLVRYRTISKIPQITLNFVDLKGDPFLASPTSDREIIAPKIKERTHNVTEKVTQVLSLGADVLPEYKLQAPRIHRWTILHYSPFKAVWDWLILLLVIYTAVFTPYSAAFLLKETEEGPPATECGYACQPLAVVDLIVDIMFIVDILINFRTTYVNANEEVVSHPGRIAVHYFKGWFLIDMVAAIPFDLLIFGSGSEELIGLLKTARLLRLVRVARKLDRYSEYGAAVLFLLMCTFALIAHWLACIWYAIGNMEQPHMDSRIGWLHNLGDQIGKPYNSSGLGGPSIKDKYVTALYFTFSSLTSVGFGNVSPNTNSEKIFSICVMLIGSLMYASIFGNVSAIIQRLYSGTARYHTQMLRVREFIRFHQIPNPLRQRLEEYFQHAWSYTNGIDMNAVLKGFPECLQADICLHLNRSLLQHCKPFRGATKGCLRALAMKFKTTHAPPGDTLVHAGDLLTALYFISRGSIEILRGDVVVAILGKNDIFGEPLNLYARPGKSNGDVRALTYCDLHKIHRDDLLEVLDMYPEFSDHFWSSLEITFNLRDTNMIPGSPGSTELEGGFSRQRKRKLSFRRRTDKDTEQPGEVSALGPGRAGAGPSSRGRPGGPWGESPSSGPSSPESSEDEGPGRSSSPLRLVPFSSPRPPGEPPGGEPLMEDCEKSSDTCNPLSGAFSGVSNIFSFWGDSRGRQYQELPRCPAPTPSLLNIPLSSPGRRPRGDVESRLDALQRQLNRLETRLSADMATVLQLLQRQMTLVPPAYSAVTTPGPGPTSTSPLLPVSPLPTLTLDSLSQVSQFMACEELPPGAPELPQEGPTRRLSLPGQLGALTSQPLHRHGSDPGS

Going from `Cn1c(C(=O)NCCCN2CCN(c3ccccc3F)CC2)cc2c(=O)n(C)c3ccccc3c21` to `Cn1c2ccccc2c2cnn(CC(=O)NCCCN3CCN(c4ccccc4F)CC3)c(=O)c21`, the “hERG current change (%, negative = inhibition) at 10uM” value falls from -11.7% to -76.3%.

Compared with `Cc1cc(C)c2c(=O)n(CC(=O)NCCCN3CCOCC3)sc2n1`, `Cc1cc(C)c2c(=O)n(CC(=O)NCCCN3CCN(c4ccccc4F)CC3)sc2n1` is lower in “hERG current change (%, negative = inhibition) at 10uM” value: 11.4% for the first, -55.3% for the second.

First: CCCN1CCN(CCCNC(=O)Cn2ncc3c4ccccc4n(C)c3c2=O)CC1
Second: CN1CCN(CCCNC(=O)Cn2ncc3c4ccccc4n(C)c3c2=O)CC1
The “hERG current change (%, negative = inhibition) at 10uM” value of the first is lower: -56.6% for the first, 12% for the second.

Compared with `COCCNC(=O)Cn1cc(S(=O)(=O)N2CCN(c3ccccc3F)CC2)c2ccccc2c1=O`, `CCC(C)NC(=O)Cn1cc(S(=O)(=O)N2CCN(c3ccccc3F)CC2)c2ccccc2c1=O` (stereo not drawn) is lower in “hERG current change (%, negative = inhibition) at 10uM” value: -2.76% for the first, -4.4% for the second.

Compared with `CCCNC(=O)Cn1sc2nc(C)cc(C)c2c1=O`, `CC1CCCC(C)N1CCCNC(=O)Cn1ncc2c3ccccc3n(C)c2c1=O` (stereo not drawn) is lower in “hERG current change (%, negative = inhibition) at 10uM” value: -6.1% for the first, -36.9% for the second.

First: O=C(Cn1cc(S(=O)(=O)N2CCN(c3ccccc3F)CC2)c2ccccc2c1=O)NCCCN1CCCCCC1
Second: Cc1ccccc1CS(=O)(=O)CCC(=O)NCCCN1CCN(c2ccccc2F)CC1
The “hERG current change (%, negative = inhibition) at 10uM” value of the first is lower: -61.1% for the first, -59.3% for the second.

First: O=C(Cn1ncc2c(=O)oc3ccccc3c21)NCCN1CCN(c2ccccc2F)CC1
Second: COc1ccccc1N1CCN(CCCNC(=O)Cn2ncc3c([nH]c4ccccc43)c2=O)CC1
The “hERG current change (%, negative = inhibition) at 10uM” value of the first is higher: -28.4% for the first, -68.6% for the second.

Going from `CC(=O)OC1COC(N2CCc3cc([N+](=O)[O-])ccc32)C(OC(C)=O)C1OC(C)=O` (stereo not drawn) to `COC(=O)C1CN(C(=O)C(C)Oc2cccc(C)c2C)c2ccccc2O1` (stereo not drawn), the “hERG current change (%, negative = inhibition) at 10uM” value falls from 2.87% to -8.63%.

First: CC(=O)c1nc(N2C(=O)CC(Cc3cccc(C)c3)C2=O)sc1C (stereo not drawn)
Second: CCCNc1nc2c(c(=O)n(C)c(=O)n2C)n1Cc1ccc(F)cc1
The “hERG current change (%, negative = inhibition) at 10uM” value of the first is lower: -16.3% for the first, -12.8% for the second.

Going from `CCOC(=O)C1CCCN(C(=O)CCCn2nnnc2CN2CCC(C)CC2)C1` (stereo not drawn) to `CC1CCN(CCCNC(=O)Cn2ncc3c([nH]c4ccccc43)c2=O)CC1`, the “hERG current change (%, negative = inhibition) at 10uM” value rises from -8.13% to 9.35%.

Going from `O=C1Nc2ccc(Br)cc2C1(O)c1ccc(F)cc1` (stereo not drawn) to `O=C(O)CCC(=O)N1CCN(c2nc(-c3ccccc3)c3cc(Br)ccc3n2)CC1`, the “hERG current change (%, negative = inhibition) at 10uM” value falls from 7% to 3.79%.

Compared with `Nc1cc(=O)[nH]c(SCC(=O)NCC2CCCO2)n1` (stereo not drawn), `CCOC(=O)c1cnc(SCC(=O)NCc2ccco2)nc1N` is lower in “hERG current change (%, negative = inhibition) at 10uM” value: 1.45% for the first, -14.5% for the second.

Going from `NC(=O)COC(=O)CC(c1ccccc1)c1ccccc1` to `CC(C)[C@H](NC(=O)N1CCn2c1nc1ccccc12)C(=O)N[C@@H](C(=O)O)c1ccccc1`, the “hERG current change (%, negative = inhibition) at 10uM” value rises from 4.16% to 17.7%.

Going from `CCCCCCC1/C(=N\NC(=O)c2ccccc2)CCC1C(=O)OC` (stereo not drawn) to `COc1ccccc1NC(=O)CCC(=O)O`, the “hERG current change (%, negative = inhibition) at 10uM” value rises from -43.8% to 23.4%.

Compared with `CC(C)c1ccc(N(C)C(=O)Cc2c(C(=O)O)n(C)c3ccccc23)cc1`, `CCOC(=O)c1cnc2ccccc2c1Nc1ccc(C(=O)O)cc1.Cl` is higher in “hERG current change (%, negative = inhibition) at 10uM” value: 0.167% for the first, 17.9% for the second.

Compared with `Fc1cnc(N/N=C/c2ccc(-c3ccc(Br)cc3)o2)nc1N1CCOCC1`, `CCOC(=O)c1cnc2c(C)cccc2c1Nc1ccc(N2CCOCC2)cc1` is higher in “hERG current change (%, negative = inhibition) at 10uM” value: -15.8% for the first, 8.24% for the second.

First: COc1cccc(/C=C/C(=O)OCC(=O)c2c[nH]c3ccccc23)c1
Second: CCOC(=O)c1cnc2c(C)cccc2c1Nc1cccc(C(=O)O)c1.Cl
The “hERG current change (%, negative = inhibition) at 10uM” value of the first is higher: 13% for the first, -8.37% for the second.

Compared with `Cc1ccccc1CS(=O)(=O)CCC(=O)NCCCN1CCOCC1`, `O=C(CCS(=O)(=O)Cc1ccccc1F)NCCCN1CCCCC1` is higher in “hERG current change (%, negative = inhibition) at 10uM” value: -10.6% for the first, 8.31% for the second.

First: O=C(Cn1ncc2c([nH]c3ccccc32)c1=O)NCCCN1CCN(c2ccccc2)CC1
Second: CCOC(=O)c1nn(-c2ccccc2)c(=O)cc1OCC(=O)Nc1cc(C)ccc1OC
The “hERG current change (%, negative = inhibition) at 10uM” value of the first is higher: -21.5% for the first, -44% for the second.

Compared with `Nc1nc2ccccc2n1/N=C/c1cccnc1`, `CCOC(=O)c1cnc2ccccc2c1NCc1ccco1` is lower in “hERG current change (%, negative = inhibition) at 10uM” value: 2.44% for the first, -56.9% for the second.

Compared with `CC(C)(OC(=O)NC(=O)C(F)(F)F)C(C)(C)OC(=O)NC(=O)C(F)(F)F`, `CCOC(=O)c1cnc2c(C(=O)OC)cccc2c1NCc1ccco1` is lower in “hERG current change (%, negative = inhibition) at 10uM” value: 31.4% for the first, -70.2% for the second.

First: COc1ccc(Cn2c(O)c(C=Nc3ccc(C)cc3)c3ccccc3c2=O)cc1
Second: COc1ccc(-n2nc3c(c2NC(=O)COc2ccccc2)CS(=O)C3)cc1 (stereo not drawn)
The “hERG current change (%, negative = inhibition) at 10uM” value of the first is higher: 2.35% for the first, -28.2% for the second.

Going from `C=CCNc1nc(NCC)nc(N2CCOCC2)n1` to `CCOc1ccc(NC(=O)c2nc(SCC)ncc2Cl)cc1`, the “hERG current change (%, negative = inhibition) at 10uM” value rises from -0.791% to 15%.

Compared with `NC(=NC(=O)c1ccc(OCC(F)(F)F)nc1)c1ccc(Cl)cc1`, `O=C(COc1ccc2c3c(c(=O)oc2c1)CCCC3)NC(Cc1ccc(Cl)cc1)C(=O)O` (stereo not drawn) is lower in “hERG current change (%, negative = inhibition) at 10uM” value: 17.9% for the first, 5.92% for the second.

Going from `O=S(=O)(NCc1cccnc1)c1ccc2c(c1)OCCO2` to `CCOC(=O)c1ccc2ncc(C(=O)OCC)c(NCc3ccco3)c2c1`, the “hERG current change (%, negative = inhibition) at 10uM” value falls from 0.45% to -24.7%.

First: CCOC(=O)c1cccnc1SC(CC)C(=O)NCc1ccco1 (stereo not drawn)
Second: CCOC(=O)c1cnc2c(C)cccc2c1NCc1ccco1
The “hERG current change (%, negative = inhibition) at 10uM” value of the first is higher: -31.5% for the first, -67.9% for the second.

First: COc1ccc(OC)c(C(C(=O)NC2CCCCC2)N(C(=O)c2snc(C(N)=O)c2N)c2ccccc2OC)c1 (stereo not drawn)
Second: CCOC(=O)c1nc(C)n(-c2cc(Cl)cc(Cl)c2)n1
The “hERG current change (%, negative = inhibition) at 10uM” value of the first is higher: 14.8% for the first, -17.5% for the second.

— article PMC4336329 (PLoS ONE, 2015)
